Among all 48,000 compounds or so, about 13,000 (27%) showed an effect of 50% or more. Some of the results follow.

This assay has as its system Wolbachia pipientis. As to the kind of experiment: Anti-Wolbachia Cell-Based Screen. The settings on record: 5 µM. It counts as functional. The arrangement: scale not given: in the data most compounds retested in dose-response had high values.
Regarding `CCc1cc(C(=O)N2CCC(C3CCN(c4ncccn4)CC3)C2)on1` (stereo not drawn), the “Percent Effect” value is -2.788%. With `COc1ccccc1-c1noc(CN2CCCC2Cn2cccn2)n1` (stereo not drawn) the figure was -4.509%. On to `Cc1nn(C)c(C)c1C1COCCN1C(=O)c1cnc(N)c(Cl)c1` (stereo not drawn), for which the “Percent Effect” value was 1.304%.

Regarding `CCCn1ccnc1CNC(=O)C1COc2cc(OC)ccc2C1` (stereo not drawn), the “Percent Effect” value was found to be -6.706%.

With `Cc1ccc(-c2noc(CN3CCC(c4ccn[nH]4)CC3)n2)cc1`, the “Percent Effect” value turned out to be -38.16%. In the case of `COCCN1CCN(Cc2cccc(C(=O)N(C)C)c2)CC1C` (stereo not drawn), the “Percent Effect” value is given as -4.413%. With `O=C1NC2(CCN(Cc3ccccc3Cl)CC2)CC1c1ccccc1` (stereo not drawn), the “Percent Effect” value came out at 14.18%.

With `Cc1cccc(C2(CNC(=O)C(C)S(C)(=O)=O)CCCC2)c1` (stereo not drawn), the “Percent Effect” value was 0.1525%.

In the case of `O=C(Cc1ccsc1)NCC1Cn2nnc(-c3ccoc3)c2CO1` (stereo not drawn), the “Percent Effect” value is reported as -0.8336%. Regarding `CC(=O)N1CC[C@@H]2O[C@@H](COCc3csc(C)n3)CC[C@@H]21`, the “Percent Effect” value was found to be -30.94%.

For the molecule `CC(C)CNC(=O)c1cccc(Oc2ccc3nncn3n2)c1`, the “Percent Effect” value came to 96.36%. Take `COC(=O)[C@@H]1Cc2ncn(C)c2CN1S(=O)(=O)c1ccc(Cl)cc1`: the “Percent Effect” value is on record as -5.674%.

For `Cn1ccc(C(=O)NCc2cccc(Cn3ccnc3)c2)cc1=O`, the “Percent Effect” value is 0.02977%. `COCCN(Cc1nc2c(cnn2C)c(=O)[nH]1)C(C)c1ccccc1` (stereo not drawn): the “Percent Effect” value is listed as 98.63%. As to `Cc1ccc(F)c2c1CCCN2Cc1cc(=O)n(C)c(=O)n1C`, the “Percent Effect” value was 107.3%.

On to `CC(C)(C)OCCN(Cc1cccc(O)c1)C1CCC(O)CC1` (stereo not drawn), for which the “Percent Effect” value was -0.1894%. With `CNC(=O)c1sc(C(NC(=O)c2ccccc2)C2CC2)nc1C` (stereo not drawn) the figure was 1.807%. `CC1CCN(CCNC(=O)c2ccccc2N2CCOCC2)CC1`: the “Percent Effect” value is listed as -0.8532%.

For the molecule `Cc1cc(CNS(=O)(=O)CCCC#N)ccc1N(C)C`, the “Percent Effect” value was 89.17%.

`CCCN1C[C@H]2CC[C@@H]1CN(Cc1ccc(-n3cccn3)cc1)C2`: the “Percent Effect” value is 12.23%. As for `OCCOc1nc(-c2ccccc2Cl)no1`, the “Percent Effect” value is reported as -14.24%. For the molecule `N#Cc1c(Cl)nsc1NCc1ccc(N2CCC(CO)CC2)cc1`, the “Percent Effect” value was -1.187%.

Consider `CCOCCN1CCN(CC(O)c2cc(Cl)ccc2Cl)CC1` (stereo not drawn), for which the “Percent Effect” value was 18.57%. The figure for `O=C(O)C(F)(F)F.O=C(O)C(F)(F)F.c1cnn(CCCO[C@@H]2CC[C@H]3[C@H]2OCCN3CC2CCOCC2)c1` is 107.9%; for `O=C(Cn1ccc2c(Cl)cccc21)N[C@@H](C(=O)O)c1ccccc1` it is 2.253%. As for `Cc1nc2c(c(NC(C)c3nnn[nH]3)n1)Cc1ccccc1OC2` (stereo not drawn), the “Percent Effect” value was 97.46%. Take `CN1CC(=O)N(c2ccccc2)CC12CCN(Cc1nccs1)C2.O=C(O)C(F)(F)F.O=C(O)C(F)(F)F` (stereo not drawn): the “Percent Effect” value is reported as -23.26%.

Regarding `O=C(O)c1ccnc(-c2ccnc(COc3ccc(Cl)cc3)n2)c1`, the “Percent Effect” value is given as -21.17%.
